High-throughput results deposited in PubChem BioAssay by several laboratories.
Peg3 promoter: Peg3 promoter activity inhibition. HeLa PEG-Prom luciferase reporter, luminescence, overnight. inhibition, % at 20 µM. actives 1.7% (n = 360,000). AID 588405;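 active = inhibition of at least 50% at 20 µM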
EBV LMP1 NFkB: Epstein-Barr LMP1 NF-kappaB reporter inhibition; LMP1-induced NF-kappaB luciferase reporter cells, luminescence; inhibition, % at 12.5 µM; actives 0.69% (n = 350,000); in the data active = inhibition above about 41%; inconclusive = no clear call, values can overlap the other calls;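 also: 0% = neutral control wells and 100% = reference inhibitor control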
TRPM1 prom inh: MITF TRPM1 promoter inhibition in SK-MEL-5 cells. SK-MEL-5 TRPM1 promoter luciferase, 24 h. actives 0.83% (n = 330,000). inhibition, % at 12.5 µM;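 active = mean inhibition across replicates of 60% or more, whatever share of single replicates reaches that level; inconclusive = some that reach 60%, reason not given; inactive = mean inhibition across replicates below 60%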
HIF-2a inh: HIF-2a inhibition; 786-0 RCC cells HIF-2a reporter, luciferase luminescence, overnight; inhibition, % at 18.8 µM; actives 0.72% (n = 360,000); AID 624352;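 active = inhibition of the luminescence signal of 40% or more relative to plate controls, in a single-dose primary screen at 18.75 µM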
KKLEB tox: CF airway cell cytotoxicity counter-screen. KKLEB CF airway cells viability, ATPlite luminescence, overnight; active compounds read low; cells stimulated with P. aeruginosa culture filtrate. activity change (cytotoxicity), % at 5 µM. actives 0.36% (n = 360,000). AID 602141;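 active = corrected activity change at or below -50% at 5 µM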
CF NFkB block: blocks PAF-induced NF-kB reporter in cystic fibrosis cells. KKLEB NF-kB-GFP reporter, GFP fluorescence overnight. inhibition, % at 5 µM. actives 0.86% (n = 360,000). AID 588850;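 active = at least 50% inhibition at 5 µM, scaled per plate between neutral and stimulator controls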;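 also: PAF is a Pseudomonas aeruginosa culture filtrate used as stimulus; plate controls were PAF-stimulated DMSO wells for no effect and unstimulated DMSO wells for full effect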
Mdm2 MdmX conf: confirmation of inhibitors of human Mdm2/MdmX interaction, set 2. shares compounds with HIF-2a inh. SaOS-2 split-luciferase Mdm2/MdmX complementation, luminescence. inhibition, % at 8 µM. actives 99% (n = 740);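 active = mean inhibition of the luminescence signal across two replicates at or above 26 percent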
Target sequence (O15151 whole entry, looked up): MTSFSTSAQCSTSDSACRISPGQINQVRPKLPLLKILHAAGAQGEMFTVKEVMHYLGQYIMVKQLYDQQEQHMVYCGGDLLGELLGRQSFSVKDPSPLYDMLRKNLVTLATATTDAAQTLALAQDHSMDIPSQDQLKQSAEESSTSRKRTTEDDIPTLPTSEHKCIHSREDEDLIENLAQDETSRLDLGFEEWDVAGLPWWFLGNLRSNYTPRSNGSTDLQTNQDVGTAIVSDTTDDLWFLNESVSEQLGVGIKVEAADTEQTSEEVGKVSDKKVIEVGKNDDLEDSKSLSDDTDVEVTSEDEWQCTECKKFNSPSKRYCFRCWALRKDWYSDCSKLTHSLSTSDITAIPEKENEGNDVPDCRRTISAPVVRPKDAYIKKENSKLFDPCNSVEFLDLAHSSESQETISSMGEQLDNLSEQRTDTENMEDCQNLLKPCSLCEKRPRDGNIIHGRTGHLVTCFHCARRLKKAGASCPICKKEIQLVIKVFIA
Target sequence (Q00987 whole entry, looked up): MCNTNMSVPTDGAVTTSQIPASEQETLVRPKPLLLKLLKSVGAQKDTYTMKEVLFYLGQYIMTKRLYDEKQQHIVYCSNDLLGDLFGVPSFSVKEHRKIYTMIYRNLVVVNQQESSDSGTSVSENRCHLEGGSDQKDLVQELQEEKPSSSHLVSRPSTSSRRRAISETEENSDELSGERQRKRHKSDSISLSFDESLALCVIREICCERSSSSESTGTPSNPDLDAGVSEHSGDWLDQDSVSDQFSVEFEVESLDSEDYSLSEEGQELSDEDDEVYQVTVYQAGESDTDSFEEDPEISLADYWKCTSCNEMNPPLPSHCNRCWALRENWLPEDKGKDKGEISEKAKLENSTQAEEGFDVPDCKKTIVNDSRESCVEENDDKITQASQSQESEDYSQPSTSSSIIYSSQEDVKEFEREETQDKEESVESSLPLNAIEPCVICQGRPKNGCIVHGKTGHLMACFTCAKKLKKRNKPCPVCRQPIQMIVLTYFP
HIF-2a conf: confirmation of HIF-2a inhibitors; 786-0 RCC cells, HIF-2a luciferase reporter luminescence, overnight; shares compounds with HIF-2a inh; AID 651580; actives 56% (n = 1,800); inhibition, % at 18.8 µM;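 active = mean inhibition across four replicates of at least 40 percent at the single tested concentration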
HIF-1a counter: counter-screen for HIF-2a inhibitors: HIF-1a inhibition in MiaPaCa-2 cells | inhibition, % at 18.8 µM | actives 72% (n = 1,800) | MiaPaCa-2 HIF-1a luciferase reporter, desferoxamine, overnight | shares compounds with HIF-2a inh | AID 651589;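 active = mean inhibition of the reporter signal across four replicates at the single tested dose of 50% or more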
The depositor's hits bear a star; ? = inconclusive; · = no result given. A selection: hits, their analogues and other compounds. The true share with any hit is near 3%.

SMILES	Peg3 promoter	EBV LMP1 NFkB	TRPM1 prom inh	HIF-2a inh	KKLEB tox	CF NFkB block	HIF-2a conf	HIF-1a counter	others
O=C(CN1CCCc2ccccc21)N/N=C/c1c(O)ccc2ccccc12	-23.3	14.6	13.0	-29.6	-3.4	5.3	·	·	Mdm2 MdmX conf=97.5*
Cc1nc2c(OCc3ccc(F)c(F)c3)cccn2c1N(C)C(=O)CCC1CCCC1	25.9	·	·	0.6	-18.3	-2.0	·	·
COc1cc(CN2C[C@@H](CO)O[C@@H](n3cnc4c(Nc5ccccc5)ncnc43)C2)cc(OC)c1OC	11.9	·	·	-14.5	-16.4	-9.9	·	·
O=C(Nc1ccc2ccccc2c1)OC1CCS(=O)(=O)C1 (configuration not stated)	·	·	·	-180.0	·	·	·	·
COC(=O)N(C)C[C@@H]1OCc2cn(nn2)CCCC(=O)N([C@@H](C)CO)C[C@H]1C	17.7	-1.1	·	-3.8	6.7	-29.2	·	·
N#CC1=C(c2ccccc2)/C(=C/c2ccccc2)OC1=O	104.3*	12.6	92.2*	89.5*	-6.7	41.6	4.5	106.1*
CC(C)(C)c1ccc(C(=O)Nc2ccc(O)c3c(=O)cc(-c4cccc(Cl)c4)oc23)cc1	3.3	3.0	31.0	-21.7	-19.8	26.4	·	·
N#C/C(=C/c1cccc(O)c1)C(=O)NCc1ccc(Cl)cc1	-11.1	-8.7	-5.2	77.2*	-9.4	19.2	29.9	45.9
COc1ccc(CN2C(=O)CSCC2(C)C(=O)NCc2ccccc2)cc1OC (configuration not stated)	·	·	·	15.8	·	·	·	·
Nc1ncnc2c1ncn2[C@@H]1O[C@H](CNC(=O)[C@@H](N)Cc2ccc(C(=O)c3ccccc3)cc2)[C@@H](O)[C@H]1O	-8.1	·	·	17.2	-14.2	-0.3	·	·
O=C(OCC(=O)N1CCc2ccccc21)[C@@H]1CCCN1S(=O)(=O)c1ccccc1F	-10.0	-9.0	-0.1	1.0	-2.8	-10.6	·	·
O=[N+]([O-])c1ccc(/C=N/NC(=S)Nc2ccc(Cl)cc2Cl)s1	60.5*	15.1	40.4	-29.5	0.0	-2.2	·	·	Mdm2 MdmX conf=84.5*
CCC(C)(C)c1ccc(OCCCC[n+]2ccccc2)c(C(C)(C)CC)c1	92.8*	14.7	99.9*	25.1	-50.4*	62.5*	·	·	Mdm2 MdmX conf=103.0*
CC(C)Oc1ccc(F)cc1-c1cc(C(=O)N2CCc3ccccc3C2)[nH]n1	10.2	·	·	6.0	-1.5	-17.5	·	·
O=C(O)c1ccccc1NC(=O)C(Cc1ccccc1)N1C(=O)c2ccccc2C1=O (configuration not stated)	9.7	2.8	9.8	42.2*	4.4	-6.8	3.4	-10.3
COc1ccc(NC(=O)C(=O)NCC2CCCN2S(=O)(=O)c2ccc(C)cc2)cc1 (configuration not stated)	-4.7	5.1	71.8*	42.2*	-18.7	52.0*	33.1	48.7
COc1cc(OC)cc(C(=O)N2CCN(c3ccccn3)CC2)c1	20.1	-7.8	-4.0	4.8	3.9	-17.5	·	·
COc1ccc(/C=C2\CN(Cc3ccccc3)C/C(=C\c3ccc(OC)c(O)c3)C2=O)cc1O	101.6*	86.5*	97.8*	37.5	-68.7*	99.7*	·	·	Mdm2 MdmX conf=101.7*
O=C(NNc1nc2ccccc2s1)Nc1ccc(Cl)c(Cl)c1	-9.5	-2.6	12.1	40.5*	-19.1	8.5	-27.7	47.6
Cc1ccc(NC(=O)c2ccc(S(=O)(=O)N(C)c3ccccc3)cc2)cc1S(=O)(=O)N1CCOCC1	4.1	9.9	3.4	25.2	0.2	6.3	·	·
CCN1CCN(c2ccc(S(=O)(=O)N3CCCCC3)cc2NC(=O)/C=C/c2ccc([N+](=O)[O-])cc2)CC1	76.0*	7.3	47.2	87.0*	-20.2	-25.9	-16.6	100.8*
O=C(NNc1ncc(C(F)(F)F)cc1Cl)c1ccc(Cl)c(Cl)c1	1.9	4.9	0.0	15.7	4.5	-7.5	·	·
CCN(CC)CCOc1ccc(Br)cc1	10.3	-14.3	-7.7	11.4	-3.8	-5.2	·	·
COc1ccc(N2CCN(CCNC(=O)c3ccc4c(c3)[nH]c(=S)n3c5ccccc5nc43)CC2)cc1	84.5*	-88.8	14.8	31.1	-1.1	-9.9	·	·	Mdm2 MdmX conf=99.5*
Cc1ccc(/C=C/C(=O)c2ccc([N+](=O)[O-])o2)cc1	·	·	·	·	·	·	·	·	Mdm2 MdmX conf=103.2*
SMILES	Peg3 promoter	EBV LMP1 NFkB	TRPM1 prom inh	HIF-2a inh	KKLEB tox	CF NFkB block	HIF-2a conf	HIF-1a counter	others
CN1CCc2c(sc(NC(=O)c3ccc([N+](=O)[O-])o3)c2C(N)=O)C1	107.2*	-3.5	85.6*	54.9*	-23.3	81.7*	55.0*	104.1*	Mdm2 MdmX conf=101.5*
CCC(C)(C)c1ccc(Oc2cccc(C(=O)O)c2)cc1	-208.6	-16.3	-35.5	24.7	-5.3	-12.2	·	·
CC1(C(=O)NCc2ccccc2Br)CCN1Cc1ccc2ccccc2c1 (configuration not stated)	2.2	·	·	5.5	-17.3	13.4	·	·
O=S(=O)(c1ccc2c(c1)C(=NO)c1cc(S(=O)(=O)N3CCCCC3)ccc1-2)N1CCCCC1	86.1*	84.8*	87.6*	86.9*	-105.8*	99.9*	81.7*	103.4*
Cc1ccc(C(=O)N2CCC(N3CCC(C(=O)N4CCOCC4)CC3)CC2)cc1	-7.1	-2.6	·	5.3	1.7	10.8	·	·
CCN(C(=O)COC(=O)C(C)(C)Oc1ccc(Cl)cc1)c1c(N)n(Cc2ccccc2)c(=O)[nH]c1=O	16.3	6.1	-1.6	1.6	3.0	-23.7	·	·
NC1=NC[C@@H](CC2CCCCC2)N1CCc1cc(C(F)(F)F)cc(C(F)(F)F)c1	94.4*	6.4	99.4*	-27.2	4.4	15.3	·	·	Mdm2 MdmX conf=103.0*
COc1ccc(C=C2C=C(C(C)(C)C)C(=O)C(C(C)(C)C)=C2)cc1OC	105.0*	-6.6	-1.9	82.0*	-12.4	43.3	65.3*	103.2*
Cc1ccc(NC(=S)NNc2ncc(C(F)(F)F)cc2Cl)cc1	25.7	4.4	29.5	68.6*	6.5	1.7	81.5*	41.4
COc1ccccc1CNC(=O)COC(=O)Cn1cnc2c1c(=O)n(C)c(=O)n2C	5.8	-3.8	·	5.1	9.1	-7.4	·	·
CC1(C)CCCC2(C)C(OCCO)=CC(=O)C=C12 (configuration not stated)	16.8	-1.6	·	6.3	6.0	-6.5	·	·
C[C@H](CO)N1C[C@H](C)[C@H](CN(C)Cc2ccccc2)Oc2ncc(Br)cc2C1=O	8.9	-28.8	·	12.3	1.7	-1.1	·	·
COCCn1c(C)cc(C(=O)COc2cccnc2[N+](=O)[O-])c1C	64.7*	20.7	12.5	51.5*	9.1	-2.6	65.4*	70.8*
COc1ccc(N(C(=O)CCl)C(C(=O)NCCc2ccccc2)c2cccs2)cc1Cl (configuration not stated)	102.1*	6.9	85.6*	94.8*	-104.2*	89.3*	99.1*	102.9*
CC(=O)CC1OC(=O)C(Br)=C1NCc1ccccc1 (configuration not stated)	103.7*	-7.8	-20.8	42.5*	-9.7	8.7	16.6	75.5*
